Results on 11 compounds are retold here after PubChem BioAssay (NCATS).

Experiment [1] in a line: P-glycoprotein substrates identified in KB-3-1 adenocarcinoma cell line, qHTS therapeutic library screen (AID 1346986). Note: nearly all actives have a fitted effect of over 60% in size. The conditions noted are these: KB-3-1 parental cells viability, CellTiter-Glo, 72 h; series mostly up to 44.5 µM. The essentials: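 KB-3-1 parental and colchicine-selected P-gp-overexpressing KB-8-5-11 cells (colchicine omitted during assay), 500 cells/well, dosed in dose-response for 72 h at 37 °C; CellTiter-Glo luminescence. Cytotoxic: curve class -1.1 to -2.4, max response >50%, AC50 < 10 uM.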
In general terms: In qHTS, concentration-response curves come from the screen itself.

Experiment [2] is described as follows: P-glycoprotein substrates identified in KB-8-5-11 adenocarcinoma cell line, qHTS therapeutic library screen (AID 1346987). For activity change, negative = cytotoxicity: % is set by controls: 0 for no effect and ±100 for the full control effect. Note: nearly all actives have a fitted effect of over 65% in size. To be noted: KB-8-5-11 (P-gp overexpressing) viability, CellTiter-Glo, 72 h; series mostly up to 44.5 µM. The essentials: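 Steps: plate 500 KB-8-5-11 cells/well in DMEM + 10% FCS (colchicine removed); pin compounds in dose-response; incubate 72 h, 37 degree C, 5% CO2; add CellTiter-Glo, 5 min; read luminescence.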

The structures appear in SMILES notation. Results filed as inconclusive are left out. Values without a mark were called inactive. The source made the active and inactive calls. Calls come from the whole dose curve; as a rule, active = well fitted curve in the direction sought with a large enough effect; inconclusive = small, poorly fitted or top-dose-only effect, or another doubt; inactive = no such curve, though single readings can be large; an effect the other way counts as inactive or inconclusive.

Regarding `C=CC1(C)CC2CCC3C(C)(C(=O)O)CCCC3(C)C2=CC1=O` (configuration not stated), the Potency result in experiment [1] and in experiment [2] was “inactive” each time.

For `N#Cc1ccc(C2CCCc3cncn32)cc1` (configuration not stated), the Potency result in experiment [1] and in experiment [2] was “inactive” in each case.

As for `C=C1[C@H](OC(C)=O)[C@H]2[C@@H](OC(=O)c3ccccc3)[C@@H](C)C[C@]2(O)[C@@H](OC(C)=O)[C@H](C)/C=C/C(C)(C)C(=O)[C@H](OC(C)=O)[C@H]1OC(C)=O`, the Potency entry in experiment [1] and in experiment [2] was “inactive” throughout.

Consider `Cc1ccc(-n2nc(C(C)(C)C)cc2NC(=O)Nc2cc(COc3cccnc3)[nH]n2)cc1`, for which the Potency result in experiment [1] and in experiment [2] was “inactive” each time.

For the compound `C=C1CCC2C(C)(C(=O)O)CCCC2(C)C1CC/C(C)=C\CO` (configuration not stated), the Potency entry in experiment [1] and in experiment [2] was “inactive” throughout.

On to `O=C(O)CCc1c(C(=O)O)[nH]c2cc(Cl)cc(Cl)c12`, for which the Potency result in experiment [1] and in experiment [2] was “inactive” each time.

Take `CC(=O)OC1CC2C(C)(C)C(=O)C=CC2(C)C2CC(=O)C3=C(CCC3C3=CC(O)OC3=O)C12C` (configuration not stated): the Potency entry in experiment [1] and in experiment [2] was “inactive” throughout.

Consider `CN(C)c1ccc(C2O[C@@H](c3ccccc3)C[C@H](c3ccccc3)O2)cc1` (some centres not stated), for which the Potency result in experiment [1] and in experiment [2] was “inactive” each time.

With `CCCC/C=C\CCCCCc1cc(=O)c2ccccc2n1C`, the Potency result in experiment [1] and in experiment [2] was “inactive” in each case.

`CC(C)=CCC[C@@](C)(O)[C@H]1CC[C@]2(C)[C@@H]1[C@H](O)CC1[C@@]3(C)CC[C@H](O[C@@H]4O[C@H](CO)[C@@H](O)[C@H](O)[C@H]4O[C@@H]4O[C@H](CO)[C@@H](O)[C@H](O)[C@H]4O)C(C)(C)[C@@H]3CC[C@]12C` (some centres not stated): the Potency entry in experiment [1] and in experiment [2] was “inactive” in each case.

In the case of `CC[C@H](C)[C@H](NC(=O)[C@H](Cc1ccc(O)cc1)NC(=O)[C@@H](N)C(C)C)C(=O)N[C@@H](Cc1cnc[nH]1)C(=O)N1CCC[C@H]1C(=O)N[C@@H](Cc1ccccc1)C(=O)O`, the outcome in experiment [1] is “inactive [at 5.11 µM]”. Also, the activity change, negative = cytotoxicity in experiment [2] was 1.21% [at 5.11 µM].
